Reference: ChEMBL document CHEMBL1201862, “PubChem BioAssay data set” (2004)
Hit rate of the full screen: of about 400,000 compounds, about 2,100 (0.53%) were called active. Another 14% or so got no clear call; they are omitted. How the calls were made is not given here. The full list was thinned out, with actives kept by preference.

The molecules below were run against Ataxin-2 (Homo sapiens) (UniProt Q99700) (assay: qHTS for Inhibitors of ATXN expression.).
Sequence of Ataxin-2 (Homo sapiens) (Q99700 whole entry): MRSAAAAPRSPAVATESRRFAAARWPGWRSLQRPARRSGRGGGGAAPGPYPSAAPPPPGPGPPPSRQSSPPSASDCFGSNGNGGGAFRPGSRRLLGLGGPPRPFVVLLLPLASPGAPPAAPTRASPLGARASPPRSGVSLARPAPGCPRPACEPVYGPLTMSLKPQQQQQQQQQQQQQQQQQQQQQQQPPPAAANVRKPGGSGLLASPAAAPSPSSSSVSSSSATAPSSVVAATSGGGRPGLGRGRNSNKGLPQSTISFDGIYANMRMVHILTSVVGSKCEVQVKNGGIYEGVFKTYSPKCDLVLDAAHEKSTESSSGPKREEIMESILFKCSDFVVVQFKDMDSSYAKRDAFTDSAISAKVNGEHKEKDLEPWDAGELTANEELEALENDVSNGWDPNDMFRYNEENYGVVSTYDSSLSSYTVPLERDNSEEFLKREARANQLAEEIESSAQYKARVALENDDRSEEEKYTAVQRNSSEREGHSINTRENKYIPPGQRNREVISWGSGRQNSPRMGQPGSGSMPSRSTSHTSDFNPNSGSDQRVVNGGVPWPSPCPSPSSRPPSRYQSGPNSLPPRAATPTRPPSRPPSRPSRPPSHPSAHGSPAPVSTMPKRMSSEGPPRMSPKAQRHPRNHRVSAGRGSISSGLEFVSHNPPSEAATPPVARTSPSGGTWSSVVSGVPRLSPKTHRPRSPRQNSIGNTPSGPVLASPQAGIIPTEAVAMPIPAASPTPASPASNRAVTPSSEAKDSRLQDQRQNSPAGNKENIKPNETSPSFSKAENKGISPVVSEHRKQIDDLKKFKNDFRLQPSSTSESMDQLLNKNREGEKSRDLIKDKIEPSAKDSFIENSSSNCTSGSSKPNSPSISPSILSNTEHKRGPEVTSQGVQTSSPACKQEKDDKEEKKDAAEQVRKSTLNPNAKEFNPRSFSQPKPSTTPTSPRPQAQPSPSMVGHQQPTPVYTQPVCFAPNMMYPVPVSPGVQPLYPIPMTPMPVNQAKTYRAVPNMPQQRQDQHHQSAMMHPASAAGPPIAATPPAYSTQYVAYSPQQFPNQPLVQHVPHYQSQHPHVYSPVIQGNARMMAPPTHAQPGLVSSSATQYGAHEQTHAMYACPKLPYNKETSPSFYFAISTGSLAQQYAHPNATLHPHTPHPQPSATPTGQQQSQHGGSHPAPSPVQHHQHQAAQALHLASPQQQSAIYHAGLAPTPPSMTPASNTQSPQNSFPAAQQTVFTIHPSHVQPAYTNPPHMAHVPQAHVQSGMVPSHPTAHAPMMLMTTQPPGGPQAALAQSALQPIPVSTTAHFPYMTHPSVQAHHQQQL
Type: functional
With `CCCC(=O)NCn1nnc(-c2ccc(Cl)cc2)n1` the Potency was “inactive”.
`Cc1c(C#N)c2n(c1C)CCCC(=O)N2` was tested, and the Potency was “inactive”.
In the case of `O=C(NCc1cccc(C(F)(F)F)c1)c1cccc2c1C(=O)c1ccc(N3CCC(Cc4ccccc4)CC3)cc1S2(=O)=O`, the Potency is reported as “inactive”.
`CCSc1nnc2nc3c(c(O)n12)C1(CCCC1)Cc1ccccc1-3` was tested, and the Potency was “inactive”.
In the case of `Cc1ccc(C(=O)NNC(=O)c2cc3ccccc3cc2O)cc1`, the Potency is reported as “inactive”.
For `NC(=O)C[n+]1ccc(C=NO)cc1`, the Potency was “inactive”.
In the case of `CCOC(=O)Cn1cc(/C=C/[N+](=O)[O-])c2ccccc21`, the Potency is reported as 39.8 µM (active).
`Cc1cc(C)cc(OCC(O)CN2CCC(CN3C(=O)c4cccc5cccc(c45)C3=O)CC2)c1` (stereo not drawn) was tested, and the Potency was 28.2 µM (active).
With `COc1cc(N=Nc2cccc(S(N)(=O)=O)c2)c2ccccc2c1N` the Potency was 35.5 µM (active).
For `COC(=O)c1ccc(NC(=O)c2cccc(N3C(=O)C4C5C=CC(C6CC56)C4C3=O)c2)cc1` (stereo not drawn), the Potency was 39.8 µM (active).
With `CC(C)(C)C(=O)Oc1ccc2cc(-c3ccc4ccccc4n3)c(=O)oc2c1` the Potency was “inactive”.
`COc1cc(Cl)cc(/C=N\NC(=O)c2ccc3c(c2)OCO3)c1O` was tested, and the Potency was “inactive”.
With `CS(=O)(=O)c1ncc(Cl)c(C(=O)Nc2ccc(N3CCOCC3)cc2)n1` the Potency was 25.1 µM (active).
`CCCNC(=O)c1ccc2c(O)c(O)c(-c3ccc(C)cc3)nc2c1` was tested, and the Potency was “inactive”.
`CCc1cc(=O)oc2c(CN3CCN(C)CC3)c(O)ccc12` was tested, and the Potency was “inactive”.
For `CN1CCC[C@H]1CCNc1ccc2c(=O)c3ccccc3n(C)c2c1`, the Potency was “inactive”.
In the case of `CCCC(=O)NC(N=C(S)Nc1ccc(N=Nc2ccccc2)cc1)C(Cl)(Cl)Cl` (stereo not drawn), the Potency is reported as 22.4 µM (active).
For `CC(C)(C)CC(C)(C)NCC(O)COCCOc1ccc(Br)cc1` (stereo not drawn), the Potency was 39.8 µM (active).
With `CCCCOC(=O)c1ccc(NC(=O)C(=O)NCCN(CC)CC)cc1` the Potency was “inactive”.
With `CC(=NNc1nc2ccccc2s1)c1ccncn1` the Potency was 10 µM (active).
In the case of `O=[N+]([O-])c1ccc(-c2ccc(/C=N/Nc3nc(N4CCCCC4)nc(N4CCCCC4)n3)o2)cc1`, the Potency is reported as “inactive”.
With `Cc1cc(C(=O)COC(=O)[C@H](C)NC(=O)c2ccco2)c(C)n1Cc1ccco1` the Potency was “inactive”.
`COc1ccccc1[C@@H]1C(c2ccccc2)=NN(c2ccc(Br)cc2)[C@H]1C(=O)N1CCOC1=O` was tested, and the Potency was “inactive”.
With `COc1ccccc1NC(=O)c1c(C)nn(-c2ccccc2)c1Cl` the Potency was “inactive”.
In the case of `CCS(=O)(=O)c1nc(S(=O)(=O)c2ccc(C)cc2)c(N2CCN(C)CC2)s1`, the Potency is reported as “inactive”.
`CN1C(=O)/C(=N\CCc2ccccc2)c2c3ccccc3c(O)c3cccc1c23` was tested, and the Potency was “inactive”.
`O=C(CN(c1ccc(Br)cc1)S(=O)(=O)c1ccc(Cl)c([N+](=O)[O-])c1)NCC1CCCO1` (stereo not drawn) was tested, and the Potency was 31.6 µM (active).
With `O=C(NCc1cccnc1)/C(=C\c1ccc(-c2cccc(Cl)c2)o1)S(=O)(=O)c1ccccc1` the Potency was 31.6 µM (active).
In the case of `CC1=C(C(=O)N(C(C)C)C(C)C)CC(CC(=O)NC(c2ccccc2)c2ccccc2)C(=O)N1CCC1=CCCCC1` (stereo not drawn), the Potency is reported as 39.8 µM (active).
In the case of `O=C1NC(Cc2ccc(O)cc2)c2nc3cc(F)c(F)cc3c(=O)n2-c2cc3ccccc3cc21` (stereo not drawn), the Potency is reported as 35.5 µM (active).
`C/C(=N\Nc1ncc(Cl)cc1Cl)c1ccccn1` was tested, and the Potency was “inactive”.
With `Cc1cc(C)n(-c2ccc(C(=O)NCC(=O)Nc3cc(Cl)ccc3Cl)cc2)n1` the Potency was “inactive”.
With `CC(C)C[C@H]1CNC(=S)N1C[C@H]1CCCN1C[C@H](Cc1ccc(O)cc1)N1C[C@H](Cc2ccc(O)cc2)N(CCc2ccccc2)C1=S` the Potency was 15.8 µM (active).
`CC1CC(=O)Nc2ccccc2N1C(=O)COc1ccccc1C(N)=O` (stereo not drawn) was tested, and the Potency was “inactive”.
For `CCN(CC)CCn1c(=N)n(CC(=O)c2ccc(Br)s2)c2ccccc21`, the Potency was “inactive”.
In the case of `COc1ccc(/C=C2\Oc3cc(OCC(=O)N4CCC(C(=O)O)CC4)ccc3C2=O)c(OC)c1`, the Potency is reported as “inactive”.
`O=S(=O)(Nc1ccccc1N1CCOCC1)c1ccccc1C(F)(F)F` was tested, and the Potency was “inactive”.
For `CCC(=O)NC(=S)Nc1ccc(S(=O)(=O)NC2CCCCC2)cc1`, the Potency was “inactive”.
`Cc1cc(C(=O)N/N=C/c2cccnc2)c2ccccc2n1` was tested, and the Potency was “inactive”.
With `CCCCNc1c(N)n(CC(C)C)c(=O)[nH]c1=O` the Potency was “inactive”.
`O=[N+]([O-])c1cc([N+](=O)[O-])c2[nH]nc(-c3ccccc3)c2c1` was tested, and the Potency was “inactive”.
For `CC(C)C[C@H]1CN=C(Nc2ccccc2)N1CCCC1CCCCC1`, the Potency was 22.4 µM (active).
In the case of `Nc1nc(O)cc(N=Nc2ccc(O)cc2)n1`, the Potency is reported as 17.8 µM (active).
In the case of `CCCCN1C(=O)C(O)(CC(=O)c2ccc(C)cc2C)c2cc(Br)ccc21` (stereo not drawn), the Potency is reported as 31.6 µM (active).
`CCN1CCCC1CNC(=O)c1ccc2c(c1)NC(=O)/C(=C\c1ccc(C)cc1)S2` (stereo not drawn) was tested, and the Potency was 35.5 µM (active).
For `CC1C/C(=C\c2cccnc2)C(=O)/C(=C/c2cccnc2)C1` (stereo not drawn), the Potency was 11.2 µM (active).
In the case of `CC(=O)Oc1ccc(-c2cc3c(OC(C)=O)cc(OC(C)=O)cc3oc2=O)cc1`, the Potency is reported as “inactive”.
With `CC1CCCCC1NC(=O)CN1C(=O)c2cccc(N)c2C1=O` (stereo not drawn) the Potency was “inactive”.
`C=COC(=O)c1sc2nc(C)cc(C)c2c1N` was tested, and the Potency was “inactive”.
`CCOc1ccccc1/N=c1\oc2cc(O)ccc2cc1C(=O)NCC1CCCO1` (stereo not drawn) was tested, and the Potency was “inactive”.
For `C=C1C(=O)[C@]23C[C@H]1CCC2[C@@]1(C)C(C[C@@H]3O)[C@](C)(C(=O)OC)CC[C@@H]1O` (stereo partly drawn), the Potency was 35.5 µM (active).
With `Cc1[nH]n(-c2ccc(Cl)cc2)c(=O)c1N=Nc1cccnc1` the Potency was “inactive”.
For `Nc1c(C(=O)NCCN2CCOCC2)c2nc3ccccc3nc2n1CCc1ccccc1`, the Potency was “inactive”.
In the case of `CSC1=NCCN1S(=O)(=O)c1ccc(C)cc1`, the Potency is reported as “inactive”.
For `CC1CCN(c2ccc3c(c2)S(=O)(=O)c2cccc(C(=O)O)c2C3=O)CC1`, the Potency was “inactive”.
For `NS(=O)(=O)c1ccc(CCN2C(=O)/C(=C\c3ccc(Cl)cc3)SC2=S)cc1`, the Potency was 17.8 µM (active).
In the case of `C=CCC[C@H](Cc1ccc(F)cc1)C(=O)OC[C@H](Cc1c[nH]c2ccccc12)NC(=O)[C@@H](CC=C)CC(=O)N(CCO)Cc1ccccc1`, the Potency is reported as 22.4 µM (active).
With `Cc1occc1C(=O)N/N=C/c1cccc2ccccc12` the Potency was “inactive”.
